The supplement of paper PMC11732987, “Enantioselective OTUD7B fragment discovery through chemoproteomics screening and high-throughput optimisation” (Communications Chemistry, 2025)

How the values were obtained:
Assay in all cases: log2 ratio of Biotin-Ahx-Ub-VS probe labelling (fragment/DMSO); higher = less target engagement (more negative = stronger competition), active = hit call of the paper (q ≤ 0.05, log2 ratio ≤ -1)
Settings in all cases: compound concentration: 200 uM; treatment time: 3 h
USP42 = target: T1, USP42 (UniProt Q9H9J4)
T1 sequence (whole entry): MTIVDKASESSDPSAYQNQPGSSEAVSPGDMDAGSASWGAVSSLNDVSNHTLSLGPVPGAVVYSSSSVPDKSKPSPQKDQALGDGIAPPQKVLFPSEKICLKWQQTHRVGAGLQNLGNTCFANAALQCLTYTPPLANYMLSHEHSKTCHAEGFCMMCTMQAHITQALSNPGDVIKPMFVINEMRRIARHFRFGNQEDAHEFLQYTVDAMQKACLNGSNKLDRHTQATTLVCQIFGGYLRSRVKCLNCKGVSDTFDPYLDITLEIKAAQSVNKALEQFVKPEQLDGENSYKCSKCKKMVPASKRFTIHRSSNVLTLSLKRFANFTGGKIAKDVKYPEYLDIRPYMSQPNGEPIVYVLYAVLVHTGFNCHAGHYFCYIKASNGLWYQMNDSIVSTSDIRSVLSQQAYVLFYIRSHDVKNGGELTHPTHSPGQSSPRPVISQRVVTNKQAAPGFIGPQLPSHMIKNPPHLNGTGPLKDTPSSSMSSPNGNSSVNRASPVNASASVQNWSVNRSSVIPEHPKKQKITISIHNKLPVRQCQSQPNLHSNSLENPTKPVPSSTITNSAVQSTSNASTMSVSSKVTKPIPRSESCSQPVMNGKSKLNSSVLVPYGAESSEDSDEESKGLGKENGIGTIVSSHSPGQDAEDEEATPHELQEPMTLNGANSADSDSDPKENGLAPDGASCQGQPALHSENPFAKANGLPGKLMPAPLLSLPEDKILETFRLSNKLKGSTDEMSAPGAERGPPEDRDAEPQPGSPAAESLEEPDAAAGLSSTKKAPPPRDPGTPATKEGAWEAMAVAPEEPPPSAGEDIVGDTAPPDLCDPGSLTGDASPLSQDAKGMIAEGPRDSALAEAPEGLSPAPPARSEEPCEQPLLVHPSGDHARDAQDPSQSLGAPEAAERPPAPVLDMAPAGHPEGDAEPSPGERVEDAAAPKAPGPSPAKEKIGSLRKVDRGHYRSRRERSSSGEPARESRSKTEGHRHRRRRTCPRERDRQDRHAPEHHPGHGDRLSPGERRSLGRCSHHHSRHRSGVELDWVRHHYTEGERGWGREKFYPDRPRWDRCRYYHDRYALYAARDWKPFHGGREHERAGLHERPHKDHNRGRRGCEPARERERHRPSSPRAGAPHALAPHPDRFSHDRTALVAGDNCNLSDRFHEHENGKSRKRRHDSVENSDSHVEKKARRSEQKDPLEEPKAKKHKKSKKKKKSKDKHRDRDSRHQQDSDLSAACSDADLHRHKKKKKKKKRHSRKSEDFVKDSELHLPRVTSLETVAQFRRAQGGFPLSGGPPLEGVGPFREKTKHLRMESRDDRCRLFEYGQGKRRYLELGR
In short: (§1)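 Each value is an average log2 ratio of fragment to vehicle, tested by unpaired t-test. The underlying Spectronaut label-free quantities were global-median-normalised, and only proteins with ≥2 unique peptides were included. Triplicate HEK293T lysate samples (495 µg) were exposed to fragment at 200 µM or vehicle for 3 h, then to Biotin-Ahx-Ub-VS at 0.5 µM final for 1 h, before NeutrAvidin enrichment of labelled DUBs, LysC and trypsin digestion, and diaPASEF LC-MS/MS.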

USP46 = USP46 (UniProt P62068)
USP46, sequence (P62068 whole entry): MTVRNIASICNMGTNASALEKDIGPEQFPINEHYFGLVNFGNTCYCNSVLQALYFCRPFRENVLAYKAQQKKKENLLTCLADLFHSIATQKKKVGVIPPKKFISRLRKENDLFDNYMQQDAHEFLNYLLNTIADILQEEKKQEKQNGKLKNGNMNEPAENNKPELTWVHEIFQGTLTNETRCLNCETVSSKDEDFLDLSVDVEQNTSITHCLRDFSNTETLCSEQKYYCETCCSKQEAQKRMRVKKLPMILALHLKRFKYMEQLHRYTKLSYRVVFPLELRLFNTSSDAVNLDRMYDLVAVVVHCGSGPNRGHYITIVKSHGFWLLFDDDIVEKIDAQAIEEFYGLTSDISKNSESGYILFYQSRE
In short: as §1

USP47 = target: T2, USP47 (UniProt Q96K76)
T2 sequence (whole entry): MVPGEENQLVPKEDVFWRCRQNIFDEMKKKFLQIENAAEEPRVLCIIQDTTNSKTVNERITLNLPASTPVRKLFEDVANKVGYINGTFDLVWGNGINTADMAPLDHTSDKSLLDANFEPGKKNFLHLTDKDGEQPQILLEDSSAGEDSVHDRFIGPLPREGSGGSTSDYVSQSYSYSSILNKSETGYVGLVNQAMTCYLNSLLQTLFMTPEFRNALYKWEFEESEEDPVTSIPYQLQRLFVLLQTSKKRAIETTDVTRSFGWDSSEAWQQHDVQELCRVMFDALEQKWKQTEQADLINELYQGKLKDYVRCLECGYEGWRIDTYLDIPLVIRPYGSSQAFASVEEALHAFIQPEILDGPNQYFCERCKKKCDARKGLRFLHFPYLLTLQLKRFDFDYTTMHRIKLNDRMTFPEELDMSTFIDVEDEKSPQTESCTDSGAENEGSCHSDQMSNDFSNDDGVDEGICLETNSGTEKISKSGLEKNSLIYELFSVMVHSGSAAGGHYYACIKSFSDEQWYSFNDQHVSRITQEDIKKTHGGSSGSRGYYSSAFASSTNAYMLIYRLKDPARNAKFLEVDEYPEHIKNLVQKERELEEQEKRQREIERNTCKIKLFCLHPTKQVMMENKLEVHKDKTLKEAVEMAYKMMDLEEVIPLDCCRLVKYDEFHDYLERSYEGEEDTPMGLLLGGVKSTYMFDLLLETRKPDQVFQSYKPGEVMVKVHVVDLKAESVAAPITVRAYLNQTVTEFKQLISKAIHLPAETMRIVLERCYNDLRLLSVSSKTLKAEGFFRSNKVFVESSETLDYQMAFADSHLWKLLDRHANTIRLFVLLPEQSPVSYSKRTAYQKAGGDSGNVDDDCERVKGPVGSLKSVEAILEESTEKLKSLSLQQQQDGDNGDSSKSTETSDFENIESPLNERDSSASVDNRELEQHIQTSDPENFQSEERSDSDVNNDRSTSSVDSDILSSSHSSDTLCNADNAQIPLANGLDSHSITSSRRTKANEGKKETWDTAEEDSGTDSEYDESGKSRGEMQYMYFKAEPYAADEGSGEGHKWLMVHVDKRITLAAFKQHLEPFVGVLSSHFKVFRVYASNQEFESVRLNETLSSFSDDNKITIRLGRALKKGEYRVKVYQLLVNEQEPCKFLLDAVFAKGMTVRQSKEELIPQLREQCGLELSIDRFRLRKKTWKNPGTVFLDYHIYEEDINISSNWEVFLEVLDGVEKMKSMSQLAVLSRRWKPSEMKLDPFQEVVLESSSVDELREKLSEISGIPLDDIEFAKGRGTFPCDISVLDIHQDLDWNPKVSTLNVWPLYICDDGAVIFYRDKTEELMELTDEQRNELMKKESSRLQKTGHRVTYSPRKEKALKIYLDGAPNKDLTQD
In short: as §1

USP48 = target: T3, USP48 (UniProt Q86UV5)
T3 sequence (whole entry): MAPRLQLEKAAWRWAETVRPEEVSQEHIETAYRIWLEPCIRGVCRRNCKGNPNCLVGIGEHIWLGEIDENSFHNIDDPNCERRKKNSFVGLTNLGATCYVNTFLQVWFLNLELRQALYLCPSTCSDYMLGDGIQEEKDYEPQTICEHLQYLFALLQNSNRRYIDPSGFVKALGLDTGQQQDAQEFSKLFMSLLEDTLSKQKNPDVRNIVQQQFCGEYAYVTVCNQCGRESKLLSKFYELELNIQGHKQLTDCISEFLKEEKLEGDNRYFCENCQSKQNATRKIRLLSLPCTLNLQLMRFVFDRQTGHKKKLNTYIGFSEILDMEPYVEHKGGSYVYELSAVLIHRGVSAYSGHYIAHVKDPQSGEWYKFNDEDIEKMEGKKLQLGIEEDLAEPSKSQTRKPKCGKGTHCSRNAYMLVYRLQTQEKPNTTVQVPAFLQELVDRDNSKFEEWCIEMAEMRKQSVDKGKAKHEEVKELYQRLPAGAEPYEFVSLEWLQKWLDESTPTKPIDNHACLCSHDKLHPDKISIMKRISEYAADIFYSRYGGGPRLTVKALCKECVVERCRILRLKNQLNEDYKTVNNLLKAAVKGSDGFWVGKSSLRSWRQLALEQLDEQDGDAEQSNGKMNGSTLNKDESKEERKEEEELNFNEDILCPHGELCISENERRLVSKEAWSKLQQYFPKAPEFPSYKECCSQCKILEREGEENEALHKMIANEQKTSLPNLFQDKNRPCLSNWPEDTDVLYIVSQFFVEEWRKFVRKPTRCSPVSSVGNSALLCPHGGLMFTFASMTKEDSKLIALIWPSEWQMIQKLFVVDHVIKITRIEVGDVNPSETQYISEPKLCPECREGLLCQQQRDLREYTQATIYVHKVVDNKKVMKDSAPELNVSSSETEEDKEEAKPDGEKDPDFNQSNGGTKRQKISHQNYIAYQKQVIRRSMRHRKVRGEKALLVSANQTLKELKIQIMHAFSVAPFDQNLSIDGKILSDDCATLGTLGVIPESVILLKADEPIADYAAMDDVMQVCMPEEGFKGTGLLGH
In short: as §1

USP5 = target: T4, USP5 (UniProt P45974)
T4 sequence (whole entry): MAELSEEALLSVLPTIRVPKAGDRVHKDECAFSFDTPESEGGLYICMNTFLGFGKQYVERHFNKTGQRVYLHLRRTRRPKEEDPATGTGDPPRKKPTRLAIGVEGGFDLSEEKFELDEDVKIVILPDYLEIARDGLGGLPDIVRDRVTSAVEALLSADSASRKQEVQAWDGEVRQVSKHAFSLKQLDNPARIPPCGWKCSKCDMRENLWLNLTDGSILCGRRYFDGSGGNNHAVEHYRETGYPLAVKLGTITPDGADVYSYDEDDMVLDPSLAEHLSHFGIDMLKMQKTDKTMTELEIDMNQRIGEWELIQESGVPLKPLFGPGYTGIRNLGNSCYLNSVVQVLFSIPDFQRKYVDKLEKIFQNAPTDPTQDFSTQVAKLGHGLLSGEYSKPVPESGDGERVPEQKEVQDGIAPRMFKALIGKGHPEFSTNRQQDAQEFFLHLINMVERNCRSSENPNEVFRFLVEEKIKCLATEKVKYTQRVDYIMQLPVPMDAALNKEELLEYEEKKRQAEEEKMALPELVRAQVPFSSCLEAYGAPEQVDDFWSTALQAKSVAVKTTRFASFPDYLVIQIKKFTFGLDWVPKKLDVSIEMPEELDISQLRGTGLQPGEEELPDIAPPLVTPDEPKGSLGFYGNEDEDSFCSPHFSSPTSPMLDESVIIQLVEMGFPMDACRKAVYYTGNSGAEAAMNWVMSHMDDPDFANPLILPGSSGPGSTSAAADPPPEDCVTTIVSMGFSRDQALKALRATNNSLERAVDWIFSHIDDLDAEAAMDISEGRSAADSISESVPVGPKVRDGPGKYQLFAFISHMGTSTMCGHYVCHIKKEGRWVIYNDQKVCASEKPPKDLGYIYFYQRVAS
In short: as §1

USP54 = USP54 (UniProt Q70EL1)
USP54, sequence (Q70EL1 whole entry): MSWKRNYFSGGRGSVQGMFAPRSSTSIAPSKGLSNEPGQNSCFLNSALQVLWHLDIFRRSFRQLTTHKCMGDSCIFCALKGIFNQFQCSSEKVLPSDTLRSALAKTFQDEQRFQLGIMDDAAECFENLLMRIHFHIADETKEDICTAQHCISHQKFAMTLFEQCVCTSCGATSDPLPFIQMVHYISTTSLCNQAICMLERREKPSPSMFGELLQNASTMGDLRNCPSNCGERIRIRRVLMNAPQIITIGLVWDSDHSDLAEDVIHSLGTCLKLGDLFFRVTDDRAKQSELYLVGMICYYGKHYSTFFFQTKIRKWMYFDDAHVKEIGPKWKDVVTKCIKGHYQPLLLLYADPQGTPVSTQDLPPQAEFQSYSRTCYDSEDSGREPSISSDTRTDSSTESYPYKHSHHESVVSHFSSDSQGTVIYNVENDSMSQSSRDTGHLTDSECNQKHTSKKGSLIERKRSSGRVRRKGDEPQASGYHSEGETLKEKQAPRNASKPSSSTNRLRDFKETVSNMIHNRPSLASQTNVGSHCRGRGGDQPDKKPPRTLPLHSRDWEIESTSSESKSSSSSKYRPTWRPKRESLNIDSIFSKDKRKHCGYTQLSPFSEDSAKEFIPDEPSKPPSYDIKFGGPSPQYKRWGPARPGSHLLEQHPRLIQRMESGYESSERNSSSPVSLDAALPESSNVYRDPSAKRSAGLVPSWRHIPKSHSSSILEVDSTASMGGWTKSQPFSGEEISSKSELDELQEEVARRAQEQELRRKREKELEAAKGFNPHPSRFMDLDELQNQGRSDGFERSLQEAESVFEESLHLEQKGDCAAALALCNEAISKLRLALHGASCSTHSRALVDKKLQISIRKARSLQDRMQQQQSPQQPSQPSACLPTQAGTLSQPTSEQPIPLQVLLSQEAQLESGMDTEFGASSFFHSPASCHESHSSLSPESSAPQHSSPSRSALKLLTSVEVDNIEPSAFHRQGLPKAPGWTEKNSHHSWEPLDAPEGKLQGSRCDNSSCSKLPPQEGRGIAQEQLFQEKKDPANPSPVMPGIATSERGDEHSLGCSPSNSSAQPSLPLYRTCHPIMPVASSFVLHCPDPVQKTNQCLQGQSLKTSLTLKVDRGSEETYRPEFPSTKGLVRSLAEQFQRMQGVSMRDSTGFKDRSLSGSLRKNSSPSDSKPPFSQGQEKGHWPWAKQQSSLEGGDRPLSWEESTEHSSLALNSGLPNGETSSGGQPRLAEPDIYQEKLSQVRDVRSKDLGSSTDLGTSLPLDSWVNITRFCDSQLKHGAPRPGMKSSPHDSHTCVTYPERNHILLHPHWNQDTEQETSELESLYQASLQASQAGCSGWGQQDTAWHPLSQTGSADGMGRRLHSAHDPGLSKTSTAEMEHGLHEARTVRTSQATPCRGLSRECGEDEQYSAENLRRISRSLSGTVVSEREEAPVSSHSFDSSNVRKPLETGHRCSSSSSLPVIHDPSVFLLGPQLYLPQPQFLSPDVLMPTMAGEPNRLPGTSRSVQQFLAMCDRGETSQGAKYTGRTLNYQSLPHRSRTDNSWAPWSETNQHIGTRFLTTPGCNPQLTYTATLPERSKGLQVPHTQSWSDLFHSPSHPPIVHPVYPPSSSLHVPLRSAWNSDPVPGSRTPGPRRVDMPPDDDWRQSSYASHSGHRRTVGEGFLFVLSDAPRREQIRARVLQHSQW
In short: as §1

USP7 = USP7 (UniProt Q93009)
In short: as §1

USP8 = target: T5, USP8 (UniProt P40818)
T5 sequence (whole entry): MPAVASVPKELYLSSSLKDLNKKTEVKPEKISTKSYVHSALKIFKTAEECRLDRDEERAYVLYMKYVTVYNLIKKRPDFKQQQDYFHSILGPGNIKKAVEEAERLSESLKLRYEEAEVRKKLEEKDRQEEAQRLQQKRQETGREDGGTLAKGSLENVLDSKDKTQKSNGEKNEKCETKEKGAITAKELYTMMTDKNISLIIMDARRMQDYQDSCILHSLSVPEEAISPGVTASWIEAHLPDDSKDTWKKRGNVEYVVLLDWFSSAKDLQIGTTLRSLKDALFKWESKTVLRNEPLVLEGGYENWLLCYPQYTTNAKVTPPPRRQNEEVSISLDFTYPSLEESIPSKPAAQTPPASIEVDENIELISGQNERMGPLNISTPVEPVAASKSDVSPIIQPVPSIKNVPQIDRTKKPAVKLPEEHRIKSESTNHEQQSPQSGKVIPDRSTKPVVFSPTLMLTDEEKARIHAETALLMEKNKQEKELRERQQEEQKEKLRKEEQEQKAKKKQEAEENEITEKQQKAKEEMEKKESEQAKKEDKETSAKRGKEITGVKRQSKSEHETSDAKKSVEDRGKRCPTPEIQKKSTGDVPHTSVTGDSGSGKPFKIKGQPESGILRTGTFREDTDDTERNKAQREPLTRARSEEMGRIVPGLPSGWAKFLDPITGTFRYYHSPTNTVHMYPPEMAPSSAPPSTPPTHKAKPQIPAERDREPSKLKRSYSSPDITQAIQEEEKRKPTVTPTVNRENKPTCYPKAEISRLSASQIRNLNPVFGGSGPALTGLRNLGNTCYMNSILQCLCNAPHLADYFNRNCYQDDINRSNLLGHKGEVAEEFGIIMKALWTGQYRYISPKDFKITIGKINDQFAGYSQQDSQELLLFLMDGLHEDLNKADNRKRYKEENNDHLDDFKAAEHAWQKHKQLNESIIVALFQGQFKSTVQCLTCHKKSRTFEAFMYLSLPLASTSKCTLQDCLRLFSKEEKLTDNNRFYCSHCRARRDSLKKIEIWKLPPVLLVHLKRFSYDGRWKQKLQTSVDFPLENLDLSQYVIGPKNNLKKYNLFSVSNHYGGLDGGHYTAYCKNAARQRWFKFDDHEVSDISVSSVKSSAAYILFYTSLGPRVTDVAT
In short: as §1

USP9X = USP9X (UniProt Q93008)
USP9X, sequence (Q93008 whole entry): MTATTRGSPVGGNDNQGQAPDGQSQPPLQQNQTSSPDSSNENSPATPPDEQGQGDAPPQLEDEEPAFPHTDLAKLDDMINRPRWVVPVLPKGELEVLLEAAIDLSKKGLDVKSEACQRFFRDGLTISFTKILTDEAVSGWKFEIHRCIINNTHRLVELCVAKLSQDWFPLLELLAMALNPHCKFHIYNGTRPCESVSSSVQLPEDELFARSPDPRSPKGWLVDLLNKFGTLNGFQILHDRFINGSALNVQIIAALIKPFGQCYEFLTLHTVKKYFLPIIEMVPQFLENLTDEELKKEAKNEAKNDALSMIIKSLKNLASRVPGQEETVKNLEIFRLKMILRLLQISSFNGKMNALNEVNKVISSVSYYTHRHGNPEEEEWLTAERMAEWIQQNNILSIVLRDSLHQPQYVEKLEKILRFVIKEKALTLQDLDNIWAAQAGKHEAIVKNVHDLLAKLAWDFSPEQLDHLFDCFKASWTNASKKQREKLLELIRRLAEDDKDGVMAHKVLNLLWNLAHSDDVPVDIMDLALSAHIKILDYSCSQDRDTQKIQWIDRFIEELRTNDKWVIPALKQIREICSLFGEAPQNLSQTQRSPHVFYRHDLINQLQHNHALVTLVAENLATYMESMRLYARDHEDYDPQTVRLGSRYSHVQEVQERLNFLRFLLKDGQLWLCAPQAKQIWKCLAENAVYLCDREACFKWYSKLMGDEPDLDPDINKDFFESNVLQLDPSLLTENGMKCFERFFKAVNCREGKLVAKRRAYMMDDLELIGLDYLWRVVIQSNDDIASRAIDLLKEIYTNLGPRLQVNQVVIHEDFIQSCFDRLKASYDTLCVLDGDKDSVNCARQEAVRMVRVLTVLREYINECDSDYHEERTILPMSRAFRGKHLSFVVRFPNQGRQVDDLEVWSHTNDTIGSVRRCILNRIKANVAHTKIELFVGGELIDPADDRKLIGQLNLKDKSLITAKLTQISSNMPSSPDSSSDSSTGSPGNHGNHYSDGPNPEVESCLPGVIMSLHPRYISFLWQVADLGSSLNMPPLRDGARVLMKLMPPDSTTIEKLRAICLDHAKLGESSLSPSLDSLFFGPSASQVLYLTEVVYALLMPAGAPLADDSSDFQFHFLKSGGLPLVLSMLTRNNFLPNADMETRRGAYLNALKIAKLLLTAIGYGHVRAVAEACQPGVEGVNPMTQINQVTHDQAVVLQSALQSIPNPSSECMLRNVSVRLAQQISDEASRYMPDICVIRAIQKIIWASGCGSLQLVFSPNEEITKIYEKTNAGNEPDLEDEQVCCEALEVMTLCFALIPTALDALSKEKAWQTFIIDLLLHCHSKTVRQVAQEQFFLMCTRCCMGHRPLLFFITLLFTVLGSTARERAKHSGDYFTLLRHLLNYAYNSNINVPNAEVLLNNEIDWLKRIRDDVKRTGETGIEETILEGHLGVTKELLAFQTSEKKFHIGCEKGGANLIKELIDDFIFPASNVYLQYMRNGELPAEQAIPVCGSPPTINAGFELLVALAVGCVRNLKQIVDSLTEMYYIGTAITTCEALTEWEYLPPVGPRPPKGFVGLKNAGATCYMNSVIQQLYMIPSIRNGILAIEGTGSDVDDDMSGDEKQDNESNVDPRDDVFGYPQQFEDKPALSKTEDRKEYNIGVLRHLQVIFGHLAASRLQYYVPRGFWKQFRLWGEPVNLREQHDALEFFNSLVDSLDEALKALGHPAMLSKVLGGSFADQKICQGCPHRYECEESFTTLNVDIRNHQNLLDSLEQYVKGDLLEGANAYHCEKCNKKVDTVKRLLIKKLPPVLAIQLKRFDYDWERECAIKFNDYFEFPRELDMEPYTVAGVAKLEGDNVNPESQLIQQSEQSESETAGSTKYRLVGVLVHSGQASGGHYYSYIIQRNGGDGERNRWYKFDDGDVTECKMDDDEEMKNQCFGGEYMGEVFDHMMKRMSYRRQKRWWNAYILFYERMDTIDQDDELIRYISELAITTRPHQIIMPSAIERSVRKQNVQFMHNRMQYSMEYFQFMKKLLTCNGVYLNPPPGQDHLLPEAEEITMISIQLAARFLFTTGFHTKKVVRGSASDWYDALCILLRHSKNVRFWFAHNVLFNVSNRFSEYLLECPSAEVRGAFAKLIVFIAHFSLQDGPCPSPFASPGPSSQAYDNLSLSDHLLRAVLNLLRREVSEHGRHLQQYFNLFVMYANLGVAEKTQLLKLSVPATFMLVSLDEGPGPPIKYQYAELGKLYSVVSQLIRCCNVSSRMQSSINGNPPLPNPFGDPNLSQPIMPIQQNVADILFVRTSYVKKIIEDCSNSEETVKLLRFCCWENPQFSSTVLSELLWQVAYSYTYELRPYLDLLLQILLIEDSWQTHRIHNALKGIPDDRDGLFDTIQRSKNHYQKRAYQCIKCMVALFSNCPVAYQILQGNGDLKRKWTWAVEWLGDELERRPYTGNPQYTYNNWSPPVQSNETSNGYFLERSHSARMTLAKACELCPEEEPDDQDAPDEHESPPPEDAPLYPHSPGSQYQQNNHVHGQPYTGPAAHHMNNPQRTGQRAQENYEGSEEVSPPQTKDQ
In short: as §1

UniProt O00487 = target: UniProt O00487
UniProt O00487, sequence (O00487 whole entry): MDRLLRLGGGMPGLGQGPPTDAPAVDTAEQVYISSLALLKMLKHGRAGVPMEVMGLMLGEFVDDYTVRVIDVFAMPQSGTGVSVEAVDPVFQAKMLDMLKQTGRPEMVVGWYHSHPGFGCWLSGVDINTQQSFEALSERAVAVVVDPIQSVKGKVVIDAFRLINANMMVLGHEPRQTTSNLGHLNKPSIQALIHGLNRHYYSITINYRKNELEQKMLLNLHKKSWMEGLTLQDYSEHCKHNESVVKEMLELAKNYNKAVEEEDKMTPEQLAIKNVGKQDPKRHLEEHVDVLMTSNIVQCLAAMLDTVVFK
In short: as §1

Measured: log2 ratio of Biotin-Ahx-Ub-VS probe labelling

O=C(CCl)N[C@H]1CC[C@@H](CO)CC1
inactive: USP42 0.163 | USP46 -0.593 | USP47 -0.113 | USP48 -0.534 | USP5 -0.644 | USP54 1 | USP7 -0.752 | USP8 -0.969 | USP9X -0.905 | UniProt O00487 -0.163
